# Results filed as inconclusive are left out. Where a call stands in place of a potency, no number is given. The source made the active and inactive calls. The call rests on the fitted dose curve; in most records, active means well fitted curve in the direction sought with a large enough effect; inconclusive means small, poorly fitted or top-dose-only effect, or another doubt; inactive means no such curve, though single readings can be large; an effect the other way counts as inactive or inconclusive.
# Biological target: Protein phosphatase 1D (Homo sapiens) (UniProt O15297)
# Sequence (O15297 whole entry, looked up): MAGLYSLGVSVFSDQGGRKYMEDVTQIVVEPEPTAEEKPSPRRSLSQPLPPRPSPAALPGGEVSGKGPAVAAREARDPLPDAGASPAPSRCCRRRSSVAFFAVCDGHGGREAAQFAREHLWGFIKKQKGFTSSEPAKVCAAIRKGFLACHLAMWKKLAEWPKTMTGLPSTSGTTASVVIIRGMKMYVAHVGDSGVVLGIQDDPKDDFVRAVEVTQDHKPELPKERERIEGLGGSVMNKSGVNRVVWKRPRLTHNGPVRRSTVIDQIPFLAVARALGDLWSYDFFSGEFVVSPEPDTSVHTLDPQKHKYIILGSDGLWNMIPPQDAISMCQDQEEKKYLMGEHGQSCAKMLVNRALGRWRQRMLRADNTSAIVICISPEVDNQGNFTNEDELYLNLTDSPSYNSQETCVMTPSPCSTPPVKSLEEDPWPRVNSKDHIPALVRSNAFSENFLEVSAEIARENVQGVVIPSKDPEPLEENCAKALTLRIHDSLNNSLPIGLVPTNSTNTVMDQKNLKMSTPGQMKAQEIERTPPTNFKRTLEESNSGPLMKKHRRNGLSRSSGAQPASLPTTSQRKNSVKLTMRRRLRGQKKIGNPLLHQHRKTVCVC
# Test: RapidFire Mass Spectrometry qHTS Assay for Modulators of WT P53-Induced Phosphatase 1 (WIP1) (AID 1347424);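 further: amount of dephosphorylated VEPPL-S-QETFS peptide product formed by WIP1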
# Details: WIP1 dephosphorylation of phosphopeptide, RapidFire MS; series mostly up to 63 µM
# How it was run: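 Mass-spectrometric measurement of dephosphorylated peptide after a 5 min room-temperature reaction of 10 nM WIP1 with 2 uM phosphopeptide, following 1 h compound preincubation in 30 mM MgCl2 buffer.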
row,Compound,Potency
1,CCCc1c2oc(C(=O)O)cc(=O)c2cc2c(=O)cc(C(=O)O)n(CC)c12,inactive
2,COC(=O)CCCCC(CCSS/C(CCO)=C(\C)N(C=O)Cc1cnc(C)nc1N)SC(C)=O (configuration not stated),inactive
3,CN1CCCN=C1/C=C/c1cccs1,inactive
4,CC1(C)O[C@@H]2C[C@H]3[C@@H]4CCC5=CC(=O)C=C[C@]5(C)[C@@]4(F)[C@@H](O)C[C@]3(C)[C@]2(C(=O)CO)O1,inactive
5,COC(=O)c1cc(Cl)ccc1NS(=O)(=O)C(F)(F)F,inactive
6,NS(=O)(=O)c1cc2c(cc1Cl)CN(C1CCCCC1)C2=O,inactive
7,COC(=O)c1cc(Cl)c(NC(C)=O)cc1OC,inactive
8,CCOC(=O)NNc1nncc2ccccc12,inactive
9,CC[C@@]1(O)C(=O)OCc2c1cc1n(c2=O)Cc2c-1nc1ccccc1c2/C=N/OC(C)(C)C,inactive
10,Oc1ccccc1-c1nnco1,inactive
11,O=C(O)CCCC[P+](c1ccccc1)(c1ccccc1)c1ccccc1,inactive
12,C[C@@]12CCC[C@H]1[C@@H]1CC[C@H]3C[C@@H](O)CC[C@]3(C)[C@H]1CC2,inactive
13,CO/N=C(\C(=O)O)c1csc(NC(=O)CCl)n1,inactive
14,CC(=O)N(c1onc(C)c1C)S(=O)(=O)c1ccc(N)cc1,inactive
15,CN1CC(=O)N2[C@H](c3ccc4c(c3)OCO4)c3[nH]c4ccccc4c3C[C@@H]2C1=O,inactive
16,Oc1ccccc1,inactive
17,CCOC(=O)C(=O)CCc1ccccc1,inactive
18,CC(C)C(C)(C)C(C)(C)C(C)(C)S,inactive

row,Compound,Potency
1,CCOC(=O)C(O)c1ccccc1 (configuration not stated),inactive
2,O=C1CCCc2c(O)cccc21,inactive
3,CN1N=C(C(N)=O)CCC1=O,inactive
4,COC(=O)/C=C\C(=O)OC,inactive
5,CCCCCCOC(=O)NC(=N)c1ccc(NCc2nc3cc(C(=O)N(CCC(=O)OCC)c4ccccn4)ccc3n2C)cc1,inactive
6,CO/N=C(/C(=O)N[C@@H]1C(=O)N2C(C(=O)[O-])=C(C[n+]3ccn4ncccc43)CS[C@H]12)c1nsc(N)n1,inactive
7,CC(=O)/C=C/C=C1/C2CCC(C2)C1(C)C (configuration not stated),inactive
8,CN1CC[C@H](c2c(O)cc(O)c3c(=O)cc(-c4ccccc4Cl)oc23)[C@H](O)C1,inactive
9,O=c1[nH]c2ccccc2c(=O)n1CCCl,inactive
10,Cc1c(C)c2c(c(C)c1OC(=O)CCC(=O)OCCO)CC[C@@](C)(CCC[C@H](C)CCC[C@H](C)CCCC(C)C)O2,inactive
11,COc1ccc(CCC(C)=O)cc1,inactive
12,O=C(O)C(=O)Nc1cccc(-c2nn[nH]n2)c1,inactive
13,Nc1cc(C(F)(F)F)ccc1S,inactive
14,NCC(=O)O,inactive
15,O=C(O)[C@H](O)[C@@H](O)[C@H](O[C@@H]1O[C@H](CO)[C@H](O)[C@H](O)[C@H]1O)[C@H](O)CO,inactive
16,CCN(CC)CC(=O)Nc1c(C)cccc1C(=O)OC,inactive
17,CO[C@@]1(NC(=O)CSC[C@@H](N)C(=O)O)C(=O)N2C(C(=O)O)=C(CSc3nnnn3C)CS[C@@H]21,inactive

# Biological target: Protein phosphatase 1D (Homo sapiens) (UniProt O15297)
# Test: Rhodamine-PBP qHTS Assay for Modulators of WT P53-Induced Phosphatase 1 (WIP1) (AID 1347425)
# Details: recombinant WIP1, Rhodamine-PBP phosphate fluorescence, real-time; series mostly up to 57.5 µM
# How it was run: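 The read-out is the change in Rhodamine-PBP fluorescence (f1 - f0, ex 525/em 598 nm) as Pi is released, read each minute for 11 min. Final reaction: 5 nM WIP1, 10 uM phosphopeptide VEPPL-pS-QETFS, 10 uM Rh-PBP, 50 mM Tris-HCl pH 7.5, 30 mM MgCl2. Compound was preincubated with enzyme for 1 hour at room temperature.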
row,Compound,outcome
1,CCCc1c2oc(C(=O)O)cc(=O)c2cc2c(=O)cc(C(=O)O)n(CC)c12,inactive
2,CC1(C)O[C@@H]2C[C@H]3[C@@H]4C[C@H](F)C5=CC(=O)C=C[C@]5(C)[C@@]4(F)[C@@H](O)C[C@]3(C)[C@]2(C(=O)CO)O1,inactive
3,COC(=O)CCCCC(CCSS/C(CCO)=C(\C)N(C=O)Cc1cnc(C)nc1N)SC(C)=O (configuration not stated),inactive
4,CN1CCCN=C1/C=C/c1cccs1,inactive
5,CC1(C)O[C@@H]2C[C@H]3[C@@H]4CCC5=CC(=O)C=C[C@]5(C)[C@@]4(F)[C@@H](O)C[C@]3(C)[C@]2(C(=O)CO)O1,inactive
6,COC(=O)c1cc(Cl)ccc1NS(=O)(=O)C(F)(F)F,inactive
7,NS(=O)(=O)c1cc2c(cc1Cl)CN(C1CCCCC1)C2=O,inactive
8,COC(=O)c1cc(Cl)c(NC(C)=O)cc1OC,inactive
9,CCOC(=O)NNc1nncc2ccccc12,inactive
10,CC[C@@]1(O)C(=O)OCc2c1cc1n(c2=O)Cc2c-1nc1ccccc1c2/C=N/OC(C)(C)C,inactive
11,Oc1ccccc1-c1nnco1,inactive
12,O=C(O)CCCC[P+](c1ccccc1)(c1ccccc1)c1ccccc1,inactive
13,C[C@@]12CCC[C@H]1[C@@H]1CC[C@H]3C[C@@H](O)CC[C@]3(C)[C@H]1CC2,inactive
14,CO/N=C(\C(=O)O)c1csc(NC(=O)CCl)n1,inactive
15,CC(=O)N(c1onc(C)c1C)S(=O)(=O)c1ccc(N)cc1,inactive
16,CN1CC(=O)N2[C@H](c3ccc4c(c3)OCO4)c3[nH]c4ccccc4c3C[C@@H]2C1=O,inactive
17,Oc1ccccc1,inactive
18,CCOC(=O)C(=O)CCc1ccccc1,inactive
19,CC(C)C(C)(C)C(C)(C)C(C)(C)S,inactive

row,Compound,outcome
1,CCOC(=O)C(O)c1ccccc1 (configuration not stated),inactive
2,O=C1CCCc2c(O)cccc21,inactive
3,CN1N=C(C(N)=O)CCC1=O,inactive
4,COC(=O)/C=C\C(=O)OC,inactive
5,CCCCCCOC(=O)NC(=N)c1ccc(NCc2nc3cc(C(=O)N(CCC(=O)OCC)c4ccccn4)ccc3n2C)cc1,inactive
6,CO/N=C(/C(=O)N[C@@H]1C(=O)N2C(C(=O)[O-])=C(C[n+]3ccn4ncccc43)CS[C@H]12)c1nsc(N)n1,inactive
7,C[C@H]1C[C@H]2[C@@H]3CCC4=CC(=O)C=C[C@]4(C)[C@H]3C(=O)C[C@]2(C)[C@@]1(O)C(=O)CO,inactive
8,CC(=O)/C=C/C=C1/C2CCC(C2)C1(C)C (configuration not stated),inactive
9,CN1CC[C@H](c2c(O)cc(O)c3c(=O)cc(-c4ccccc4Cl)oc23)[C@H](O)C1,inactive
10,O=c1[nH]c2ccccc2c(=O)n1CCCl,inactive
11,Cc1c(C)c2c(c(C)c1OC(=O)CCC(=O)OCCO)CC[C@@](C)(CCC[C@H](C)CCC[C@H](C)CCCC(C)C)O2,inactive
12,COc1ccc(CCC(C)=O)cc1,inactive
13,O=C(O)C(=O)Nc1cccc(-c2nn[nH]n2)c1,inactive
14,Nc1cc(C(F)(F)F)ccc1S,inactive
15,NCC(=O)O,inactive
16,O=C(O)[C@H](O)[C@@H](O)[C@H](O[C@@H]1O[C@H](CO)[C@H](O)[C@H](O)[C@H]1O)[C@H](O)CO,inactive
17,CCN(CC)CC(=O)Nc1c(C)cccc1C(=O)OC,inactive
18,CO[C@@]1(NC(=O)CSC[C@@H](N)C(=O)O)C(=O)N2C(C(=O)O)=C(CSc3nnnn3C)CS[C@@H]21,inactive

# From PubChem BioAssay (NCATS)
